Test [1] concerns Zika virus NS2B-NS3 protease (unlinked complex). Briefly: Primary screen GU Rhodamine qHTS for Zika virus inhibitors: Unlinked NS2B-NS3 protease assay (AID 1347159). Further: nearly all actives have a fitted effect of over 60% in size. The essentials:
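Noncovalent NS2B hydrophilic domain–NS3 protease domain complex (25 nM) preincubated 15 min at room temperature with compounds (up to 114 microM) in 10 mM Tris-HCl pH 8.0, 0.01% Tween 20; 1.5 microM Rhodamine110 substrate added, fluorescence change over 15 min fitted to Hill equation.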

The subject of test [2] is Zika virus NS2B-NS3 protease (linked construct). Briefly: Primary screen NINDS Rhodamine qHTS for Zika virus inhibitors (AID 1347160). Further: nearly all actives have a fitted effect of over 55% in size. In outline: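 Purified linked NS2B-NS3 protease (NS2B hydrophilic domain joined to NS3 protease by flexible linker), 25 nM in 10 mM Tris-HCl pH 8.0, 0.01% Tween 20. Compounds titrated, 15 min preincubation at room temperature; 1.5 microM Rhodamine110 substrate, FITC fluorescence change over 15 min.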
(In general: qHTS replaces the single test concentration by a dilution series.)

Records with an inconclusive call do not appear. A number with no mark means an inactive call. The source made the active and inactive calls. The call rests on the fitted dose curve; in most records, active means well fitted inhibition curve with a large enough effect; inconclusive means small, poorly fitted or top-dose-only effect; inactive means no such curve, though single readings can be large or run the other way.
On the % scale 0 is the no-effect control and ±100 the full control effect; potency means the concentration at half of the fitted maximal effect.

Consider `COc1cc2ncnc(Nc3ccc(O)cc3)c2cc1OC`, for which the Potency entry in test [1] and in test [2] was “inactive” each time.
For the compound `CC(=O)O[C@@H](CO[C@@H]1O[C@H](CO)[C@H](O)[C@H](O)[C@H]1O)[C@]1(C)C=C2CC[C@@H]3C(C)(C)[C@@H](O)CC[C@@]3(C)[C@@H]2CC1`, the Potency entry in test [1] and in test [2] was “inactive” in each case.
On to `CC(=O)O[C@@H]1[C@H](O[C@@H]2O[C@@H](CO)[C@H](O)[C@H]2O)[C@@H](O[C@@H]2O[C@@H](C)[C@H](O[C@@H]3OC[C@@H](O)[C@H](O)[C@H]3O)[C@@H](O)[C@H]2O)[C@H](OC(=O)[C@]23CCC(C)(C)C[C@H]2C2=CCC4[C@@]5(C)CC[C@H](O[C@@H]6O[C@H](C(=O)O)[C@@H](O)[C@H](O)[C@H]6O[C@@H]6O[C@H](CO)[C@H](O)[C@H](O)[C@H]6O)[C@@](C)(C=O)C5CC[C@@]4(C)[C@]2(C)CC3)O[C@@H]1C` (some centres undefined), for which the activity change, negative = inhibition in test [1] is 10.7% [at 19.1 µM]; in test [2] it was -19.7% [at 10.7 µM].
For the compound `C[C@@]1(O)[C@H](O)[C@@H](CO)O[C@H]1n1ccc(N)nc1=O`, the Potency result in test [1] and in test [2] was “inactive” throughout.
As for `O=C(NCc1cccc(O)c1)Nc1nc(-c2ccncc2)cs1`, the Potency entry in test [1] and in test [2] was “inactive” throughout.
In the case of `C[C@@H]1O[C@@H](O[C@H]2[C@H](O)[C@@H](O[C@@H]3O[C@H](CO)[C@@H](O)[C@H](O[C@@H]4O[C@H](CO)[C@@H](O)[C@H](O)[C@H]4O)[C@H]3O)[C@H](O[C@H]3CC[C@@]4(C)C(=CC[C@@H]5C4CC[C@@]4(C)C5C[C@@H]5OC6(CC[C@@](C)(CO[C@@H]7O[C@H](CO)[C@@H](O)[C@H](O)[C@H]7O)O6)[C@@H](C)[C@@H]54)C3)O[C@@H]2CO)[C@H](O)[C@H](O)[C@H]1OC1OC(CO)C(O)C(O)C1O` (some centres undefined), the activity change, negative = inhibition in test [1] is -17.5% [at 19.1 µM]; in test [2], -10.4% [at 10.7 µM].
Consider `COC(=O)C12C(=O)C(C)=C(O)C1(C)C(C)=CC1C3(CO)CCC(O)C(C)(C)C3CCC12C` (centres undefined), for which the Potency result in test [1] and in test [2] was “inactive” in each case.
Turning to `Cc1ccc(-c2c(C(=O)CF)n(CCCO)c3ncnc(N)c23)cc1`, the Potency result in test [1] and in test [2] was “inactive” in each case.
On to `O=C(c1cn(Cc2cncn2Cc2ccc(Br)cc2)cc1-c1cccc2ccccc12)N1CCOCC1`, for which the Potency result in test [1] and in test [2] was “inactive” in each case.
With `COc1ccc(CCO[C@@H]2O[C@H](CO[C@@H]3OC[C@H](O)[C@H](O)[C@H]3O)[C@@H](O)[C@H](O)[C@H]2O)cc1`, the Potency entry in test [1] and in test [2] was “inactive” each time.
Take `CC(C)C(=O)OC[C@H]1O[C@H](O[C@H]2O[C@H](CO)[C@@H](O)[C@H](O)[C@H]2O)[C@H](O)[C@@H](O)[C@@H]1O`: the Potency entry in test [1] and in test [2] was “inactive” in each case.
`C/C=C(\C)C(=O)O[C@@H]1CC2[C@@H](CC=C3C[C@@H](O[C@H]4C[C@H](OC)[C@H](O[C@H]5C[C@H](OC)[C@H](O[C@@H]6O[C@H](C)[C@@H](O[C@H]7C[C@H](OC)[C@H](O[C@@H]8O[C@H](CO)[C@@H](O)[C@H](O)[C@H]8O)[C@@H](C)O7)[C@H](OC)[C@H]6O)[C@@H](C)O5)[C@@H](C)O4)CC[C@@]32C)[C@@]2(O)CC[C@H](C(C)=O)[C@@]12C` (some centres undefined): the activity change, negative = inhibition in test [1] was 8.5% [at 19.1 µM]; in test [2], 18.6% [at 10.7 µM].
In the case of `C=CC(=O)Nc1cc(Nc2nccc(-c3c[nH]c4ccccc34)n2)c(OC)cc1N(C)CCN(C)C`, the Potency result in test [1] and in test [2] was “inactive” in each case.
Consider `Cc1ccc(Cc2c(C)nc3nc(SCC(=O)NCCN4CCNCC4)nn3c2C)cc1`, for which the Potency result in test [1] and in test [2] was “inactive” each time.
As for `CCOCCn1nc(CC)c2nc(N3CCC(C(=O)O)CC3)nc(Nc3cc(C)ccn3)c21`, the Potency entry in test [1] and in test [2] was “inactive” in each case.
For `Cc1[nH]c2ccccc2c1CCNC(=O)c1ccccc1F`, the Potency result in test [1] and in test [2] was “inactive” throughout.
On to `Cc1oc2ccccc2c1CNC(=O)NCc1cccs1`, for which the Potency result in test [1] and in test [2] was “inactive” throughout.
In the case of `COc1cc(O)cc(C)c1C(=O)O[C@H]1[C@@H](OC(C)=O)[C@H](n2ccc(=O)[nH]c2=O)O[C@@H]1CO`, the Potency entry in test [1] and in test [2] was “inactive” each time.
Consider `COc1cc(N2CCOCC2)ccc1Nc1ncc(Cl)c(Nc2ccccc2NS(C)(=O)=O)n1`, for which the Potency result in test [1] and in test [2] was “inactive” throughout.
`CC1(C)CCC[C@]2(C)[C@H]3CC(=O)O[C@]3(C)CC[C@@H]12`: the Potency entry in test [1] and in test [2] was “inactive” throughout.
For the compound `C=C(CCC1=C(C)[C@H]2[C@H](CC3[C@@H]4CC=C5C[C@@H](O)C[C@@H](O)[C@]5(C)C4[C@H](O)C[C@@]32C)O1)CO[C@@H]1O[C@H](CO)[C@@H](O)[C@H](O)[C@H]1O` (some centres undefined), the Potency entry in test [1] and in test [2] was “inactive” throughout.
On to `C/C(=C\CCC1(C)C2CCC(C2)C1(C)O)C(=O)O` (centres undefined), for which the Potency in test [1] is 22.4 µM (active). Further, the Potency entry in test [2] was “inactive”.
As to `CC1CCC2(OC1)OC1CC3C4CCC5C[C@@H](O[C@@H]6O[C@H](CO[C@@H]7OC[C@@H](O)[C@H](O)[C@H]7O)[C@H](O)[C@H](O)[C@H]6O)CC[C@]5(C)C4CC[C@]3(C)C1C2C` (some centres undefined), the Potency entry in test [1] and in test [2] was “inactive” each time.
Take `Cc1nc2sc(C(=O)NCc3ccncc3)c(N)c2c(C)c1Cl`: the Potency entry in test [1] and in test [2] was “inactive” in each case.
For `CCOc1cc(C)c(Cl)cc1S(=O)(=O)n1cnc2ccccc21`, the Potency entry in test [1] and in test [2] was “inactive” throughout.
As for `COc1ccc(C2=N[C@@H](c3ccc(Cl)cc3)[C@@H](c3ccc(Cl)cc3)N2C(=O)N2CCNC(=O)C2)c(OC(C)C)c1`, the Potency result in test [1] and in test [2] was “inactive” each time.
`CC1CCC2(C=O)C(CO)=CCCC2C1(C)CC(=O)O` (centres undefined): the Potency in test [1] was 11.2 µM (active); in test [2], 12.6 µM (active).

Source of the values: PubChem BioAssay (NCATS).
